Each structure is given as a SMILES string.

Details in all cases: Compound concentration 20.0 uM, Protein concentration 2.0 uM, Result type QC Liability
Experiment [1] deals with Tyrosine-protein kinase ABL1 (Homo sapiens) (UniProt P00519).
The target of experiment [2] is Cyclin-dependent kinase 2 (Homo sapiens) (UniProt P24941).
Experiment [3] deals with Casein kinase I isoform delta (Homo sapiens) (UniProt P48730).
Experiment [4] addresses Glycogen synthase kinase-3 beta (Homo sapiens) (UniProt P49841).
Experiment [5] has as its target Mitogen-activated protein kinase 1 (Homo sapiens) (UniProt P28482).
Experiment [6] deals with T1, Aurora kinase A (Homo sapiens) (UniProt O14965).
T1 sequence (whole entry): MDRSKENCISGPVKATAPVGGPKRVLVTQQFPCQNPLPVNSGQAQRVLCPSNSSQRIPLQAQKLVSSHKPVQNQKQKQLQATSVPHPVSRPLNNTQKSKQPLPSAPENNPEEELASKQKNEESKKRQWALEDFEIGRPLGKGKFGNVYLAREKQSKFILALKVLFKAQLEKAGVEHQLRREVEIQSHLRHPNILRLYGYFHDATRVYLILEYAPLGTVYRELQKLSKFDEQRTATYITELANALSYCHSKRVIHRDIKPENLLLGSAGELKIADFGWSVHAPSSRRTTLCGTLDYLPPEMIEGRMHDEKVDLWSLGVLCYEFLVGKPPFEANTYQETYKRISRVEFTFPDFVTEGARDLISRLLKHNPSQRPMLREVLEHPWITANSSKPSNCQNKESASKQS

Glycogen synthase kinase-3 beta (Homo sapiens), sequence (P49841 whole entry, looked up): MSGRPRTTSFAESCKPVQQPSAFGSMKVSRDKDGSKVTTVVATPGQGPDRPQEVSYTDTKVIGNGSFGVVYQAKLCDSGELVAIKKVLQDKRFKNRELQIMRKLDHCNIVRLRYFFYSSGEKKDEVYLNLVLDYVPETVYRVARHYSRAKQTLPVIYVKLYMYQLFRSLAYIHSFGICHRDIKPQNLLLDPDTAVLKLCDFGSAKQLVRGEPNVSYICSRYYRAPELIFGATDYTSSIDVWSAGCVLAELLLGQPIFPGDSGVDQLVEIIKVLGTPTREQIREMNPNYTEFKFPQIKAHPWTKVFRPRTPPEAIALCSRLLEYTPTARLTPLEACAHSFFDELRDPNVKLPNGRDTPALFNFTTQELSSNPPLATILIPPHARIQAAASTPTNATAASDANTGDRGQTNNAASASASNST
Mitogen-activated protein kinase 1 (Homo sapiens), sequence (P28482 whole entry): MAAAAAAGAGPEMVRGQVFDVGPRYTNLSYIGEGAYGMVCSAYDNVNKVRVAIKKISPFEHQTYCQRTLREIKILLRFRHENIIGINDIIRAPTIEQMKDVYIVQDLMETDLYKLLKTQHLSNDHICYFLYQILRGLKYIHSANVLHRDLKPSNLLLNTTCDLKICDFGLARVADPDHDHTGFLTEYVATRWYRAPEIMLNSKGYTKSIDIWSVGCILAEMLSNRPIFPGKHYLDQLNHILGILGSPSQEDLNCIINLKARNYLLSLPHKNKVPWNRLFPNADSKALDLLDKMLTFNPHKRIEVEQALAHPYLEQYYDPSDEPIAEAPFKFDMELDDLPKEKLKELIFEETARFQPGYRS
Tyrosine-protein kinase ABL1 (Homo sapiens), sequence (P00519 whole entry): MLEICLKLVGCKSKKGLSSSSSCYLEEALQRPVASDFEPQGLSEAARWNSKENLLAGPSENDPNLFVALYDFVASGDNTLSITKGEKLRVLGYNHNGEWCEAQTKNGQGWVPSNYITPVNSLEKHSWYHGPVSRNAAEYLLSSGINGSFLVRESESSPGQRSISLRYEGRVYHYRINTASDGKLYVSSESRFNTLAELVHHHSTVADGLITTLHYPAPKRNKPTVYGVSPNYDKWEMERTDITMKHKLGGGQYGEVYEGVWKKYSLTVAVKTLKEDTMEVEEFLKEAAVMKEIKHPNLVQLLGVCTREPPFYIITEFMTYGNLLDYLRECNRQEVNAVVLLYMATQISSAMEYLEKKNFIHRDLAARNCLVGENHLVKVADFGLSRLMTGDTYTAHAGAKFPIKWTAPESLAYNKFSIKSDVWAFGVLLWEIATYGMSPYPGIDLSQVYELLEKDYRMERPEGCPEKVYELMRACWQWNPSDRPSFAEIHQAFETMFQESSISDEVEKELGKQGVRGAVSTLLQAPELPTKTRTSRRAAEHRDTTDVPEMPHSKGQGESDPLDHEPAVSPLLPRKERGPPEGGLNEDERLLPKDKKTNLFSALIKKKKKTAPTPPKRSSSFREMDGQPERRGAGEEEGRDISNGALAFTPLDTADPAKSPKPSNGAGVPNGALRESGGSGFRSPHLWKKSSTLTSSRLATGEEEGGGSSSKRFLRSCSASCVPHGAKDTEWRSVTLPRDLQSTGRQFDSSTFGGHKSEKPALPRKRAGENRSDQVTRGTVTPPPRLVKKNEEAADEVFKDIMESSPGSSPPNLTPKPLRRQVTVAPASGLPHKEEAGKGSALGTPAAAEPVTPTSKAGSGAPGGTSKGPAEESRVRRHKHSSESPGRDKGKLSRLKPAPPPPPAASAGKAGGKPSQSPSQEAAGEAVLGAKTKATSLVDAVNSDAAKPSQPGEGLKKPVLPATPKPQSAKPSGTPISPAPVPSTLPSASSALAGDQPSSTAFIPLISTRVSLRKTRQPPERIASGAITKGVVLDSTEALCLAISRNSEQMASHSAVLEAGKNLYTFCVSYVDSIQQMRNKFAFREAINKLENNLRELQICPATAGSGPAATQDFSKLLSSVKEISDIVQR
Casein kinase I isoform delta (Homo sapiens), sequence (P48730 whole entry, looked up, canonical isoform): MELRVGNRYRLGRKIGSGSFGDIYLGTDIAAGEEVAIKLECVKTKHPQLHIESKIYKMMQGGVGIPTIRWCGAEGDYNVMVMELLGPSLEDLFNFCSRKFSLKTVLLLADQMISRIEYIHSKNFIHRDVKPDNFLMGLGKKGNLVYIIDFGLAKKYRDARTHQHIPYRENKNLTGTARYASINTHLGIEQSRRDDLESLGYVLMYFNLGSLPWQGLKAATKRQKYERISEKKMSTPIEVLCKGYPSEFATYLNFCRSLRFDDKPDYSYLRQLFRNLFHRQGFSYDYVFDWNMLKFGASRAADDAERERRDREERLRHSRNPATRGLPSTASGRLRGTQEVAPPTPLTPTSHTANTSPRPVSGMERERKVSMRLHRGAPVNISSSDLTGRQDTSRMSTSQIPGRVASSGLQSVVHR

As for `CC[C@@H](Nc1c(C#N)c(-c2ccc(-c3cccc(C)c3F)cc2)nc2cnccc12)C(=O)O`, the ΔTm (as a rule, the shift of the melting midpoint relative to a reference) in experiment [1] was 1.07 °C; in experiment [2], -0.82 °C; in experiment [3] it was -0.63 °C; in experiment [4], 0.06 °C; in experiment [5], -0.07 °C; in experiment [6], 5.1 °C.

For the compound `CCCCCNC(=O)N1CCC(CN(Cc2ccc(Cl)cc2)Cc2ccc([N+](=O)[O-])s2)C1` (stereo not given), the ΔTm was 0.03 °C in experiment [1]; 0.81 °C in experiment [2]; 0.7 °C in experiment [3]; -1.49 °C in experiment [4]; 0.03 °C in experiment [5]; -0.9 °C in experiment [6].

As to `O=C(Cc1ccccc1)Nc1nnc(N2C[C@H]3C[C@@H]2CN3c2cccnn2)s1`, the thermal shift (ΔTm) was 0.09 °C in experiment [1]; 0.52 °C in experiment [2]; -0.12 °C in experiment [3]; -0.33 °C in experiment [4]; 0.33 °C in experiment [5]; -0.14 °C in experiment [6].

Consider `Cc1cc(NC(=O)c2cccc(NC(=O)/C=C/CN(C)C)c2)ccc1Nc1nccc(-c2cccnc2)n1`, for which the ΔTm in experiment [1] came out at 3.79 °C; in experiment [2], 1.64 °C; in experiment [3] it was 4.02 °C; in experiment [4], 6.68 °C; in experiment [5] it was 1.52 °C; in experiment [6] it was 5.38 °C.

For `C=C1/C(=C\C=C2/CCC[C@]3(C)[C@@H]([C@H](C)CCCC(C)(C)O)CC[C@@H]23)C[C@@H](O)C[C@@H]1O`, the ΔTm in experiment [1] is -0.27 °C; in experiment [2] it was -4.7 °C; in experiment [3], 0 °C; in experiment [4] it was -6.39 °C; in experiment [5], -0.74 °C; in experiment [6] it was -10 °C.

In the case of `Cc1cn([C@H](C)CC#N)c(=O)c2cc(Cn3nc(C(F)F)cc3Cl)nn12`, the shift in melting temperature (ΔTm) in experiment [1] was 0.14 °C; in experiment [2] it was -0.62 °C; in experiment [3], -0.16 °C; in experiment [4] it was -0.46 °C; in experiment [5], 0.16 °C; in experiment [6], -1.16 °C.

On to `C[C@H](NC(=O)c1cnc2n1[C@](C)(Cc1ccc(C#N)cc1)C(=O)N2c1cc(Cl)c(F)c(Cl)c1)C(=O)NC1(c2ccccn2)CC1`, for which the ΔTm in experiment [1] is 0.04 °C; in experiment [2], 0.07 °C; in experiment [3] it was 0.77 °C; in experiment [4], -3.42 °C; in experiment [5], 10.2 °C; in experiment [6], 0.19 °C.

For the compound `CN(C)C(=O)Cn1cc(-c2ccc(-c3nnc4ccccn34)cc2)cn1`, the ΔTm in experiment [1] was -0.4 °C; in experiment [2], 0.44 °C; in experiment [3], 0.44 °C; in experiment [4], -0.7 °C; in experiment [5], 0.27 °C; in experiment [6], -0.04 °C.

On to `COc1ccc(C(F)(F)F)cc1NC(=O)Nc1ccc(Oc2cc(C)nc(N)n2)c2ccccc12`, for which the ΔTm in experiment [1] is 5.29 °C; in experiment [2], 1.11 °C; in experiment [3], 0.31 °C; in experiment [4] it was 1.99 °C; in experiment [5] it was 0.06 °C; in experiment [6] it was -0.77 °C.

In the case of `Cn1cnc(Cn2ccc3ccc(CNCc4[nH]c5ccccc5c4[C@@H]4NC(=O)c5ccc(O)cc54)cc32)c1`, the ΔTm in experiment [1] was 0.7 °C; in experiment [2] it was 0.07 °C; in experiment [3] it was 0.29 °C; in experiment [4], -0.16 °C; in experiment [5], 0.02 °C; in experiment [6] it was 0.7 °C.

For `CC(=O)c1c(C)c2cnc(Nc3ccc(N4CCN(CCCCNC(=O)COc5cccc6c5C(=O)N(C5CCC(=O)NC5=O)C6=O)CC4)cn3)nc2n(C2CCCC2)c1=O` (stereo not given), the ΔTm in experiment [1] was 0.12 °C; in experiment [2], 0.59 °C; in experiment [3] it was 0.26 °C; in experiment [4], 0.7 °C; in experiment [5], 0.16 °C; in experiment [6], -0.33 °C.

For `CNC(=O)c1ccc2c(c1)NC(=O)/C2=C(\Nc1ccc(CN2CCCCC2)cc1)c1ccccc1`, the ΔTm in experiment [1] worked out at 7.98 °C; in experiment [2], 0.46 °C; in experiment [3], 0.03 °C; in experiment [4], 1.71 °C; in experiment [5], 0.02 °C; in experiment [6], 3.8 °C.

`O=C(O)CCCCN(CCc1ccccc1OCc1ccc(CCc2ccccc2)cc1)Cc1ccc(C(=O)O)cc1`: the ΔTm in experiment [1] was -0.26 °C; in experiment [2], 0.13 °C; in experiment [3] it was -0.05 °C; in experiment [4], -0.16 °C; in experiment [5] it was -0.08 °C; in experiment [6] it was -0.23 °C.

On to `CNC(=O)c1ccc(C)c(-n2c(C)cc(OCc3ccc(F)cc3F)c(Br)c2=O)c1`, for which the ΔTm in experiment [1] is -0.5 °C; in experiment [2], -0.88 °C; in experiment [3], -0.45 °C; in experiment [4], -1.44 °C; in experiment [5], -0.46 °C; in experiment [6], -1.48 °C.

As for `CC1(C)Cc2nc(C3CCCC3)c([C@@H](F)c3ccc(C(F)(F)F)cc3)c(C3CCCCC3)c2[C@@H](O)C1`, the ΔTm in experiment [1] was 0 °C; in experiment [2], 1.04 °C; in experiment [3], 0.11 °C; in experiment [4], 0 °C; in experiment [5] it was 0.06 °C; in experiment [6], -0.24 °C.

As to `CC(C)S(=O)(=O)c1ccccc1Nc1nc(N[C@@H]2CCCN(CCCCCCCNC(=O)COc3cccc4c3C(=O)N(C3CCC(=O)NC3=O)C4=O)C2)ncc1Cl` (stereo not given in full), the ΔTm was determined as 8.06 °C in experiment [1]; 4.21 °C in experiment [2]; 3.26 °C in experiment [3]; 11.1 °C in experiment [4]; 3.07 °C in experiment [5]; 10.6 °C in experiment [6].

As for `CCN1C(=O)c2cc(C)ccc2N(C)c2ncccc21`, the ΔTm in experiment [1] was -0.36 °C; in experiment [2], 0.32 °C; in experiment [3], 0.14 °C; in experiment [4], -0.36 °C; in experiment [5] it was 0.23 °C; in experiment [6] it was 0.08 °C.

For `COc1ccccc1S(=O)(=O)Nc1ccc2c(c1)CN(C)C(=O)N2`, the ΔTm in experiment [1] is 0.09 °C; in experiment [2] it was 1.13 °C; in experiment [3] it was 0.79 °C; in experiment [4], -0.57 °C; in experiment [5], 0.21 °C; in experiment [6] it was -0.1 °C.

Turning to `Cc1ccc(-n2nc(C(C)(C)C)cc2NC(=O)Nc2ccccc2F)cc1`, the ΔTm is 1.53 °C in experiment [1]; 1.51 °C in experiment [2]; 2.52 °C in experiment [3]; -0.41 °C in experiment [4]; 3.34 °C in experiment [5]; -1.69 °C in experiment [6].

As to `Fc1ccc(-c2nc(-c3c(F)cccc3F)[nH]c2-c2ccncc2)cc1`, the ΔTm in experiment [1] is 4.45 °C; in experiment [2], 1.7 °C; in experiment [3], 6.41 °C; in experiment [4] it was 7.77 °C; in experiment [5], 0.52 °C; in experiment [6], -0.55 °C.

For the compound `Cc1nc2cccnc2n2c(-c3cc(C(C)(C)O)ncc3Cl)nnc12`, the ΔTm in experiment [1] is -0.85 °C; in experiment [2], 0.85 °C; in experiment [3] it was 0.33 °C; in experiment [4] it was -0.45 °C; in experiment [5] it was 0.31 °C; in experiment [6], -0.06 °C.

As to `OC(c1ccc(-c2ccc(CN3CCN(Cc4ccncc4)CC3)cc2)c(F)c1)(C(F)(F)F)C(F)(F)F`, the ΔTm was -0.1 °C in experiment [1]; 0.64 °C in experiment [2]; -0.18 °C in experiment [3]; -0.86 °C in experiment [4]; 0.02 °C in experiment [5]; -1.1 °C in experiment [6].

In the case of `CNC(=O)c1c(F)cccc1Nc1nc(Nc2cc3c(cc2OC)CCN3C(=O)CN(C)C)nc2[nH]ccc12`, the ΔTm in experiment [1] was -0.29 °C; in experiment [2], 0.06 °C; in experiment [3], 1.14 °C; in experiment [4], -0.64 °C; in experiment [5], 1 °C; in experiment [6], 0.07 °C.

Consider `Clc1ccc(-c2nc3sccn3c2/C=N/OCc2ccc(Cl)c(Cl)c2)cc1`, for which the thermal shift (ΔTm) is -0.76 °C in experiment [1]; -0.94 °C in experiment [2]; -2.09 °C in experiment [3]; -0.83 °C in experiment [4]; -0.15 °C in experiment [5]; -1.05 °C in experiment [6].

Consider `CC1CCN(c2ccnc(NCc3cn(C)cn3)n2)CC1`, for which the shift in melting temperature (ΔTm) was -1.33 °C in experiment [1]; 0.15 °C in experiment [2]; 0.29 °C in experiment [3]; -0.33 °C in experiment [4]; 0.75 °C in experiment [5]; -0.52 °C in experiment [6].

The values are drawn from ChEMBL document CHEMBL5308504, “Tm Shift (DSF) assay results for EUbOPEN Chemogenomics Library” (2023).
